# Compound activity (PubChem BioAssay)
# Compounds with a hit are over-represented: about 12% of the library has one in this group of screens.
# LASV entry inh = Lassa virus entry inhibition; AID 540256; Potency, µM (titrated, usually from 37.9 µM), actives largely listed as inhibitors; Lassa virus pseudotype entry inhibition, cell reporter; hit rate 1.2% among 300,000; calls by dose curve; tested in HEK293 cells; further: nearly all actives have a fitted effect of over 50% in size
# Shiga toxin inh = blocks Shiga toxin action in Vero cells; AID 2315; inhibition, % at 38.7 µM; Vero cells, Shiga toxin protein synthesis inhibition reporter; hit rate 9.2% among 290,000; in the data active means inhibition mostly above about 28%, no sharp cut-off; inactive means mostly below about 43%
# CHX counter = affects cycloheximide protein synthesis inhibition readout, counter-screen; cell reporter, cycloheximide protein synthesis inhibition counterscreen; max response, %; hit rate 12% among 300,000; in the data active means max response mostly above about 13%, no sharp cut-off; inactive means mostly below about 14%; further: read at 38.3 µM for the half of the compounds with a filed dose
# Marburg entry inh = inhibitors of Marburg virus binding or cell entry; Potency, µM (doses to about 37.8 µM), actives largely listed as inhibitors; Marburg virus pseudotyped entry inhibition, cell reporter; hit rate 1.8% among 300,000; calls by dose curve; tested in HEK293 cells
# A number is an active result; i = inactive; ? = inconclusive; nt = no result shown.
SMILES,LASV entry inh,Shiga toxin inh,CHX counter,Marburg entry inh
N#CC/C(N)=N/Nc1nc2ccccc2nc1Cc1ccccc1,i,i,i,i
CCCCC(CC)C/C=C1\CC(C(=O)OCC)Oc2ccccc21 (stereo not given) (tested in a mixture with another compound),nt,i,i,nt
Cn1nc(C(=O)Nc2cccc(C(F)(F)F)c2)c2ccccc2c1=O,i,i,i,i
O=C(O)c1ccc(N/N=C/c2ccc(-c3ccc(Cl)cc3Cl)o2)cc1,nt,111,39,nt
CC(C)NCc1nnc(-c2ccccc2Cl)o1,nt,38.6,i,nt
CCc1ccc(OCC(=O)O/N=C(\N)c2ccncc2)c(Br)c1,i,84.5,45.9,i
CC1CCCCN1C(=O)COC(=O)CNC(=O)c1ccc(Cl)cc1Cl (stereo not given),i,nt,nt,?
CC(c1cccs1)N(Cc1ccco1)C(=S)Nc1ccccc1Cl (stereo not given),i,i,i,?
Cc1cc(N2CCOCC2)n2nc(C)c(-c3ccc(Cl)cc3)c2n1,nt,i,i,nt
Cc1cc(-c2nnc(CCC(=O)NCc3cccc(C(F)(F)F)c3)o2)no1,?,i,20.9,?
Cc1ccc(C)c(NC(=O)C2COc3ccccc3O2)c1 (stereo not given),nt,i,14,nt
Cc1ccccc1NC(=O)CCNS(=O)(=O)c1ccc2c(c1)CCC(=O)N2,nt,i,i,nt
COC(=O)CCn1[nH]c(=O)c2ccccc2c1=O,i,i,i,?
C/C(CC(=O)Nc1c(C)cc(C)cc1C)=N\NC(=O)OC(C)(C)C,i,79,25,i
CCOC(=O)c1cc(-c2ccc(F)cc2)n(CCC(=O)NC2CCN(Cc3ccccc3)CC2)c1C,?,i,i,?
CCOC(=O)c1ccc(NCc2cccnc2)cc1,nt,i,15,nt
O=C(/C=C/Nc1ccc(S(=O)(=O)Nc2ncccn2)cc1)c1cccs1,i,55,25,i
COc1cc(NC(=O)c2cc([N+](=O)[O-])ccc2NC(=O)CN2CCN(c3ccccn3)CC2)cc(OC)c1,?,i,i,8.9µM
Cc1nn(Cc2ccc(F)cc2)c(C)c1NC(=O)CCCn1nc([N+](=O)[O-])cc1C,nt,i,i,nt
CCC(C)n1c(=O)[nH]c(C)c(Br)c1=O (stereo not given),nt,i,i,nt
O=C(CN1C(=O)COc2ccc(S(=O)(=O)N3CCCCC3)cc21)NCc1ccccc1Cl,i,i,i,i
CC(NC(=O)Nc1ccc(Cl)cc1)c1ccc2c(c1)OCO2 (stereo not given),?,i,i,?
O=C(OCc1csc(Nc2ccccc2)n1)c1ccc(Cl)cc1,i,i,i,i
COc1cc(NS(=O)(=O)c2ccc(NC(=O)c3ccc(Cl)cc3Cl)cc2)nc(OC)n1,i,nt,nt,nt
CC(=O)c1sc(NC(=O)c2ccco2)nc1-c1ccccc1,nt,65,21,nt
SMILES,LASV entry inh,Shiga toxin inh,CHX counter,Marburg entry inh
Cc1ccc2nc(-c3ccc(NC(=O)COC(=O)c4ccc(Br)o4)cc3)sc2c1,5.6µM,81,27,?
O=C(c1cn(-c2ccccc2)nc1-c1ccccc1)N1CCN(c2ccccn2)CC1,?,i,23,?
COc1cc(OC)cc(C(=O)NC2CCSc3ccccc32)c1 (stereo not given),nt,i,i,nt
CCN1CCN(CCC(=O)Nc2cc(OC)cc(OC)c2)CC1,i,i,i,i
CCC(Oc1ccc2c(c1)C(=O)CC(C)(C)O2)C(=O)NCCN1CCCCCC1 (stereo not given),i,i,i,i
O=[N+]([O-])c1ccc(CN2C=NS(=O)(=O)c3ccccc32)cc1,i,i,i,i
CCc1noc(C)c1C(=O)NCCN1C(=O)S/C(=C\c2ccc(OC)cc2)C1=O,i,nt,nt,i
O=C(/C=C/c1ccccc1)NC(=O)c1ccccc1O,nt,50.9,28.4,i
CC(=O)Nc1ccccc1NC(=O)C/C(C)=N/NC(=O)c1ccccn1,i,61,38,i
CC1CCC(=NNC(=O)Cc2cccn2C)CC1 (stereo not given),i,i,i,i
CCN(CC)c1ccc(NC(=O)COC(=O)c2cccs2)cc1,i,54.9,44.5,i
CC(=O)c1sc(NC(=O)CS(=O)(=O)c2ccc(F)cc2)nc1C,i,nt,nt,?
COCCN1CN=C(Nc2nc3ccccc3o2)NC1,i,i,27,i
O=C1/C(=C\c2cccnc2)CCc2ccccc21,i,i,29.4,i
CCOc1ccc(-n2nc3cc(C)c(N)cc3n2)cc1,nt,48,32,nt
O=C(Cc1ccc(Cl)cc1)Nc1ccc(SC(F)F)cc1,i,13,45,?
Cc1ccc(C(=O)/C=C/c2ccc(F)cc2)o1,?,76.0,59.7,?
O=C(COC(=O)C1CCN(c2ccc(C(F)(F)F)cn2)CC1)NCc1cccc(Cl)c1,i,nt,nt,i
CCCn1c(SCCN2CCOCC2)nc2c1c(=O)n(C)c(=O)n2C,nt,i,i,nt
O=C(CCc1nc2ccccc2s1)OCC(=O)c1ccc[nH]1,i,i,i,i
COc1cccc(NC(=O)Nc2cc(C)ccc2F)c1,?,95,27,i
CC1CCN(c2nc3c(c(=O)n(C)c(=O)n3C)n2Cc2ccccc2)CC1,7.3µM,i,i,i
CCN(CC(=O)Nc1ccc(OC)cc1)C(=O)c1cc(S(=O)(=O)N(C)C)ccc1N1CCCC1,i,nt,nt,i
COc1ccc(/C=C2\CCCCC2=O)cc1,?,nt,nt,i
Cc1nnsc1C(=O)N/N=C/c1ccc(OC(F)(F)F)cc1,?,64.3,23.3,i
SMILES,LASV entry inh,Shiga toxin inh,CHX counter,Marburg entry inh
c1ccc(CCNc2ccnc3cc4ccccc4cc23)cc1,nt,i,i,?
O=C(NCCOc1ccc(Cl)cc1)c1ccc2ccccc2n1,i,i,9.3,?
COc1ccc(Cl)cc1NC(=O)CN(C)C(=O)c1cc2ccccc2cc1O,i,nt,nt,i
COc1ccccc1N1CCN(C(=O)Nc2cccc(Cl)c2)CC1,i,i,i,i
COC(=O)Nc1nc2ccc(Br)cc2s1,?,i,i,i
CC(C)C[C@H]1COc2cc(F)ccc2S(=O)(=O)N1,i,nt,nt,nt
O=C(NC(=O)c1ccccc1)NC1(C(F)(F)F)OCCO1,nt,84,48,i
COc1cccc(/C=N\NC(=O)c2ccc(C)nc2)c1,i,46,29,?
O=[S+]1([O-])C[C@H](N2CC[C@@H](O)C2)[C@H](COCc2ccccc2)N1,i,nt,nt,nt
O=S(=O)(c1ccc2c(c1)OCO2)N1CCN(c2nnnn2-c2ccccc2)CC1,i,i,36,i
COc1ccc(C(=O)NCCCNC(=O)c2ccccn2)cc1,i,i,i,i
O=C(CSc1ccccn1)Nc1ccc2c(c1)OCCO2,?,88.8,54.5,i
Cc1noc(C)c1-c1ccc2ncnc(NCc3ccc(-c4ccccc4)cc3)c2c1,nt,47.6,37.6,nt
Cn1cc(C(=O)N/N=C/C(Br)=C/c2ccccc2)ccc1=O,i,i,i,i
CC1CC1C(=O)OCC(=O)Nc1cc(S(=O)(=O)N2CCCCC2)ccc1Cl (stereo not given),i,nt,nt,i
COc1ccc(C2C(C(=O)c3ccco3)=C(O)C(=O)N2CCCn2ccnc2)c(OC)c1 (stereo not given),i,i,32,?
COc1ccc(CNC(=O)CCSCc2cccc(F)c2)cc1,i,i,i,?
COc1cccc(NC(=O)CSc2ncnc3c2cnn3Cc2ccccc2)c1,i,i,i,i
COCCn1c(C)cc(C(=O)COc2nc3ccccc3nc2C)c1C,i,i,i,?
